Here are results for 53 molecules from ChEMBL document CHEMBL4513216, “Probing the Open Global Health Chemical Diversity Library for Multistage-Active Starting Points for Next-Generation Antimalarials” (ACS Infect Dis, 2020).

Each structure is given as a SMILES string. Hit rate of the full screen: of about 68,000 compounds, about 2,700 (4%) showed an effect of 50% or more. Only a selection was taken, and strong results are over-represented in it overall.

For the assay, the system named is Plasmodium berghei. Kind of assay: Screen against P. berghei liver stage (PbLuc), transformed with Luciferase, at 2uM. The format is functional, HepG2. The conditions noted are these: tested at 2 uM.
Turning to `O=C(NC1CCCC1)[C@@H]1C[C@@H]2CCN(Cc3ccoc3)C[C@H]2O1`, the INHIBITION stood at 3.18%.

As to `N#Cc1ccc(CN2CCCN(C(=O)CCn3cncn3)CC2)cc1`, the INHIBITION was 12.43%. For `CC(CN1CCOCC1)N(Cc1ccccc1)Cc1ccncc1` (stereo not drawn), the INHIBITION is 8.73%. Take `COc1cc2nc3n(c(=O)c2cc1OC)CCN(C(=O)C1CCC1)CC3`: the INHIBITION was -50.24%.

On to `CCn1c(C)cc(C(=O)NCc2cccc(S(=O)(=O)NC)c2)c1C`, for which the INHIBITION was 62.01%. On to `CC(C)Oc1ccc(CN)c(C(F)(F)F)c1`, for which the INHIBITION turned out to be 28.94%. For `CC(C)c1nc(CN2CCOC(Cn3cncn3)C2)cs1` (stereo not drawn) the value was 11.2%; for `COC(C)(C)C(=O)N1Cc2cnc(C(C)(C)C)nc2C1`, -82.18%. As for `Cn1ccc(CN2CCC(NC(=O)NC3CCCCC3)CC2)cc1=O`, the INHIBITION is listed as 54.85%. Next, `Cc1ccc2nc(C(=O)N3CCCC[C@]4(C)NC(=O)CCC[C@H]34)cn2c1`: 55.74%; `O=C(C1CCCC1)N1C[C@@H]2CCN(c3cccnc3)C[C@@H]2C1`: -3.25%; `CCC(C(=O)NCc1csc(N2CCOCC2)n1)n1cccn1` (stereo not drawn): 17.78%. For the molecule `Cc1cccc(C2(NCCCS(C)(=O)=O)CCCC2)c1`, the INHIBITION worked out at 36.28%. In the case of `O=C1NC2(CCN(Cc3nccs3)CC2)CC1c1ccncc1` (stereo not drawn), the INHIBITION is reported as 53.54%. `Cc1ccc(S(=O)(=O)N2CC[C@@H]3C[C@H](NC(=O)c4ccncc4)[C@@H]32)cc1`: the INHIBITION is on record as 20.51%. As to `O=C(C1CCCOC1)N1CCCCc2ccccc21` (stereo not drawn), the INHIBITION is recorded as 16.09%.

Consider `CC(C)Cc1nc(CCn2cncn2)n(-c2ccc3c(c2)OCCO3)n1`, for which the INHIBITION turned out to be 61.14%.

For the molecule `COc1ccc(Oc2ncccc2C(F)(F)F)cc1CN1CCCC1`, the INHIBITION is 20%. Next, `CCC[C@H]1CN(Cc2cc(C#N)n(C)c2C)C[C@@H]1NS(=O)(=O)CC`: 35.26%. For `CCC(CO)N(Cc1ccco1)Cc1c(C)nn(C)c1Cl` (stereo not drawn), the INHIBITION is reported as -10.67%.

On to `COCCn1ccc(=O)c(OCC(=O)Nc2ccc(OC)c(Cl)c2)c1C`, for which the INHIBITION worked out at 30.58%.

In the case of `COc1ccc(NS(=O)(=O)C=c2[nH]c(=O)n3cccc3c2=O)cc1Cl`, the INHIBITION is recorded as 1.52%. On to `Cc1cc(NC(=O)CN2CCCC2c2noc(C3CC3)n2)n(C)n1` (stereo not drawn), for which the INHIBITION was -30.39%. Take `Fc1cc(CNCc2ccc3c(c2)CCO3)ccc1N1CCOCC1`: the INHIBITION is listed as -10.05%. With `c1ccc(-c2nc(CN3CCn4c(nnc4C4CC4)C3)cs2)cc1`, the INHIBITION was 34.39%.

Take `CCCC(=O)N1CCC(O)(Cn2c(CC)nc3ccccc3c2=O)CC1`: the INHIBITION is recorded as -64.2%. Regarding `N#Cc1ccc(N2CCCC3(CCC(=O)N3CC3CC3)CC2)nc1` (stereo not drawn), the INHIBITION was -16.78%. For the molecule `O=C1NC2(CCN(Cc3ccc(F)cc3)CC2)CC1c1ccncc1` (stereo not drawn), the INHIBITION is reported as -26.22%. Turning to `CC(=O)c1cccc(NC(=O)Cn2cnc(-c3cccs3)cc2=O)c1`, the INHIBITION is 50.7%. Turning to `COc1cc(N2CCC3(CCCN3Cc3cnn(C)c3)CC2)ncn1`, the INHIBITION is listed as 30.09%. As for `CCCOC(C)C(=O)N1CCC(O)(c2ccc3nc(C)ccc3c2)CC1` (stereo not drawn), the INHIBITION worked out at 52.66%.

`CC(C)C(C(=O)N1CCCN(c2cccnn2)CC1)n1cncn1` (stereo not drawn): the INHIBITION was -0.6%. As to `CNc1cc(N2CCCC2CNCc2cnc(C)s2)ncn1` (stereo not drawn), the INHIBITION is listed as 47.3%. On to `CC(NC(=O)c1ccc(=O)n(C)c1)c1ccccc1-n1cccn1` (stereo not drawn), for which the INHIBITION was determined as 51.64%. As for `CCN1CCc2c(sc3c2C(=O)NC(C=Cc2ccccc2)N3)C1` (stereo not drawn), the INHIBITION was -18.77%. For the molecule `CC(c1nc(C2CC2)no1)N1CCN(Cc2ccsc2)CC1` (stereo not drawn), the INHIBITION was 5.72%. Next, `Cc1cc(-c2cnc(NCc3ccc4c(c3)OCO4)nc2C(C)C)on1`: -0.95%; `Cc1ncc(CN2CCN(C(=O)N(C)C)[C@@H]3CS(=O)(=O)C[C@@H]32)cn1`: 55.99%; `N#CC1(C(=O)NCC2CCC3(CCNCC3)O2)CC1` (stereo not drawn): 49.07%. For `N#Cc1cccc(CN2Cc3nccn3CC(CN3CCCC3)C2)c1` (stereo not drawn) the value was 32.04%. For `O=C(Cc1cccc(F)c1)NCCNCc1cccc(O)c1`, the INHIBITION amounted to 57.33%. On to `Cc1nn2c(nc1=O)-c1ccccc1NC2C(=O)O` (stereo not drawn), for which the INHIBITION came out at 24.05%.

For `CS(=O)(=O)CC1(CNc2ccc(C#N)c(C(F)(F)F)c2)CC1`, the INHIBITION is 39.25%. As for `COc1ccc(CNC(=O)Nc2cccnc2N2CCCC2)cc1O`, the INHIBITION was 24.15%. In the case of `CCNC(=O)CCC(=O)NC1(c2cccc(C(F)(F)F)c2)CCC1`, the INHIBITION stood at 18.85%. For `CC(C)(C)c1n[nH]cc1CNC1CCC(O)CC1` (stereo not drawn), the INHIBITION was found to be -57.67%. On to `O=C(NCC(F)F)c1cc(-c2ccccc2)nc2ncnn12`, for which the INHIBITION is listed as 5.88%.

For `CN(C)C(=O)[C@@H]1C[C@@H]2CCN(Cc3nccs3)C[C@@H]2O1`, the INHIBITION worked out at -31.39%.

Turning to `Cc1c(NC(=O)CN2CCN(C3CCCC3)C(=O)C2)cnn1C`, the INHIBITION is 17.24%.

On to `CCOCC(=O)N1CCC[C@]2(C[C@@H](OCc3ccncc3)CO2)C1`, for which the INHIBITION is on record as 55.15%. Take `O=S(=O)(c1cccnc1)N1C[C@H]2CC[C@@H](C1)N(Cc1ccccc1)C2`: the INHIBITION was -11.31%. Next, `CC(C)c1nc(CS(=O)(=O)Cc2noc(C3CC3)n2)cs1`: 53.12%; `CCCc1ccc2oc(C(=O)N3CCN(CCOC)CC3)c(C)c2c1`: -28.65%.
